Eight molecules from PubChem BioAssay (EPA / NIEHS) can be followed below.

Test [1] deals with Paired box protein Pax-6 (Homo sapiens) (UniProt P26367). The test can be described thus: ATG_Pax6_CIS: Attagene CIS-FACTORIAL HepG2 Assay for human Paired Box 6 (PAX6) (AID 2282956). As to conditions: HepG2 CIS-FACTORIAL PAX6 reporter transcription, RNA readout; actives raise or lower the signal. Summed up: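 Transient MRTU transfection of HepG2 → compound exposure 24 h → TriZol RNA, oligo(dT) RT → PCR, 6-FAM primer extension, HpaI cut → capillary electrophoresis; activity fitted both directions against DMSO.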

Test [2] is described as follows: ATG_PXRE_CIS: Attagene CIS-FACTORIAL HepG2 Assay for human Pregnane X Receptor Element (PXRE) (AID 2282957). The note with it: HepG2 Attagene CIS-FACTORIAL PXRE reporter, mRNA; actives raise or lower the signal. In outline:
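Transiently transfected HepG2 cells were dosed and incubated for 24 h. RNA was then isolated, DNase-treated, reverse-transcribed and reporter sequences amplified. Labeled, HpaI-digested fragments were quantified by capillary electrophoresis against DMSO.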

The nature of test [3]: ATG_PPRE_CIS: Attagene CIS-FACTORIAL HepG2 Assay for human Peroxisome Proliferator-activated Response Element (PPRE) (AID 2282958). The note with it: HepG2 PPRE cis-element reporter, Attagene transcription factor profiling; actives raise or lower the signal. Summed up: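 Read-out: fluorescent reporter mRNA fragments resolved by capillary electrophoresis after RT-PCR. HepG2 cells carried transiently transfected PPRE-driven cis reporter constructs and were dosed for 24 h; gain or loss of signal fitted relative to DMSO.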

The nature of test [4]: ATG_RORE_CIS: Attagene CIS-FACTORIAL HepG2 Assay for human RAR-related Orphan Receptor Element (RORE) (AID 2282959). As to conditions: HepG2 Attagene cis-factorial RORE reporter, mRNA; actives raise or lower the signal. In outline:
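Readout: fluorescent reporter mRNA by RT-PCR plus capillary electrophoresis, 24 h after dosing transfected HepG2 cells. Endogenous transcription factor activity on a cis promoter element is measured. Gain or loss of signal fitted against DMSO.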

The nature of test [5]: ATG_Sox_CIS: Attagene CIS-FACTORIAL HepG2 Assay for human SRY-box transcription factor (SOX) (AID 2282960). The note with it: HepG2 Attagene cis-factorial SOX reporter, mRNA; actives raise or lower the signal. Summed up: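 Read-out: fluorescent RT-PCR products of SOX1-linked reporter transcripts resolved by capillary electrophoresis, fitted bidirectionally against DMSO. Transiently transfected HepG2 cells, 24 h after chemical exposure, endogenous transcription factor activity.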

In test [6] the target is Transcription factor Sp1 (Homo sapiens) (UniProt P08047). The test can be described thus: ATG_Sp1_CIS: Attagene CIS-FACTORIAL HepG2 Assay for human Specificity Protein 1 (Sp1) (AID 2282961). The note with it: HepG2 Sp1 cis-reporter transcription, actives raise or lower the signal. Summed up:
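Read-out: fluorescence of 6-FAM-labeled, HpaI-digested RT-PCR products separated by capillary electrophoresis. HepG2 cells carried transfected cis-element reporter units and were exposed to chemicals for 24 h; gain or loss of signal fitted relative to DMSO.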

Test [7] can be described thus: ATG_SREBP_CIS: Attagene CIS-FACTORIAL HepG2 Assay for human Sterol Regulatory Element Binding (SREBP) (AID 2282962). The note with it: HepG2 Attagene cis-factorial SREBP reporter, mRNA; actives raise or lower the signal. Summed up: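 Transfected HepG2 (cis-regulated reporter library, endogenous TFs) → compound 24 h → total RNA → oligo(dT) RT → reporter-specific PCR → FAM primer extension, HpaI cut → CE fluorescence. Fit bidirectional vs DMSO.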

Test [8] deals with Signal transducer and activator of transcription 3 (Homo sapiens) (UniProt P40763). The test can be described thus: ATG_STAT3_CIS: Attagene CIS-FACTORIAL HepG2 Assay for human Signal Transducer and Activator of Transcription 3 (STAT3) (AID 2282963). As to conditions: HepG2, Attagene cis-factorial STAT3 reporter transcription; actives raise or lower the signal. Summed up:
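After a 24 h compound incubation, total RNA from MRTU-transfected HepG2 cells was converted to cDNA and reporter sequences PCR-amplified, labelled and profiled by capillary electrophoresis. Gain and loss of signal were referenced to DMSO.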

Test [9] is described as follows: ATG_TA_CIS: Attagene CIS-FACTORIAL HepG2 Assay for human TA Basal Promoter (AID 2282964). The note with it: HepG2 Attagene CIS-factorial TA basal promoter reporter; actives raise or lower the signal. In outline:
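Fluorescence from labelled RT-PCR reporter fragments, separated by capillary electrophoresis, gives the signal. Cells: HepG2 transiently carrying multiple reporter units, 24 h chemical dosing. Gain or loss relative to DMSO.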

A short description of test [10]: ATG_TCF_b_cat_CIS: Attagene CIS-FACTORIAL HepG2 Assay for human T-Cell-Factor with beta-catenin (TCF/b-cat) (AID 2282965). The note with it: HepG2 TCF/beta-catenin cis-reporter transcription, actives raise or lower the signal. In outline:
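Measured: reporter mRNA in HepG2 transiently transfected with cis-promoter reporter units, 24 h after chemical addition. Fitting was bidirectional, DMSO as negative control.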

A short description of test [11]: ATG_TAL_CIS: Attagene CIS-FACTORIAL HepG2 Assay for human TAL Basal Promoter (AID 2282966).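 Note: background control endpoint measuring basal TAL promoter reporter mRNA not a specific factor.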 As to conditions: HepG2 Attagene cis-factorial TAL promoter reporter; actives raise or lower the signal. Summed up: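 Readout: reporter mRNA, fluorescence by CE. System: HepG2, transient multi-reporter transfection, endogenous TF activity. Exposure: 24 h. Analysis: bidirectional, DMSO-normalized; background control.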

Test [12] can be described thus: ATG_TGFb_CIS: Attagene CIS-FACTORIAL HepG2 Assay for human Transforming Growth Factor (TGF) (AID 2282967). As to conditions: HepG2 Attagene CIS TGFb reporter, mRNA transcription; actives raise or lower the signal. In outline:
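Bidirectional fitting relative to DMSO gave the endpoint. Underlying data: reporter mRNA from HepG2 cells carrying transiently transfected cis-regulated reporter constructs, harvested 24 h after dosing and analyzed by RT-PCR and capillary electrophoresis.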

The target in test [13] is Nuclear receptor subfamily 1 group I member 3 (Homo sapiens) (UniProt Q14994). The test can be described thus: ATG_CAR_TRANS: Attagene TRANS-FACTORIAL HepG2 Assay for human Constitutive Androstane Receptor (CAR) (AID 2282969; active = hit-call score of the fitted dose curve at least 0.9, where 1 is the maximum;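 note: activators raise reporter mRNA above DMSO so AC50 marks induction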). The note with it: HepG2 Attagene TRANS-FACTORIAL CAR reporter. Summed up: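 Readout is reporter mRNA induction, quantified by fluorescent primer extension and capillary electrophoresis after RT-PCR. Cells were HepG2 transiently carrying chimeric NR-Gal4 constructs with GAL4-UAS reporters, treated for 24 h; activity scored upward from DMSO.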

For test [14], the target named is Estrogen receptor (Homo sapiens) (UniProt P03372). The test can be described thus: ATG_ERa_TRANS: Attagene TRANS-FACTORIAL HepG2 Assay for human Estrogen Receptor alpha (ERa) (AID 2282970; active = hit-call score of the fitted dose curve at least 0.9, where 1 is the maximum). The note with it: HepG2 Attagene TRANS ERa GAL4 reporter, mRNA. Summed up: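 Transactivation via ERa-Gal4 chimera in HepG2; 24 hour incubation; reporter mRNA detected by fluorescence RT-PCR and capillary electrophoresis.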

The target of test [15] is Steroid hormone receptor ERR1 (Homo sapiens) (UniProt P11474). The test is described as follows: ATG_ERRa_TRANS: Attagene TRANS-FACTORIAL HepG2 Assay for human Estrogen-Related Receptor alpha (ERRa) (AID 2282971; active = hit-call score of the fitted dose curve at least 0.9, where 1 is the maximum). As to conditions: HepG2 Attagene TRANS reporter, ERRa transactivation. Summed up:
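HepG2 cells were transiently transfected with multiple GAL4-UAS reporter units, then dosed with compound for 24 h. Total RNA was reverse-transcribed, reporter cDNA PCR-amplified and fluorescently labelled, and fragments resolved by capillary electrophoresis; induction was compared with DMSO.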

Test [16] addresses X-box-binding protein 1 (Homo sapiens) (UniProt P17861). The test can be described thus: ATG_Xbp1_CIS: Attagene CIS-FACTORIAL HepG2 Assay for human X-box Binding Protein 1 (XBP1) (AID 2282972). The note with it: HepG2 XBP1 cis-element reporter, Attagene multiplex; actives raise or lower the signal. Summed up: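 HepG2, transient MRTU transfection (cis-promoter driven), 24 h compound exposure. Total RNA → oligo(dT) RT → PCR → 6-FAM labeling → HpaI cut → CE. Bidirectional fit vs DMSO.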

A short description of test [17]: ATG_M_19_TRANS: Attagene TRANS-FACTORIAL HepG2 Assay for M19 Transcription Factor (Internal Marker) (AID 2282974; active = hit-call score of the fitted dose curve at least 0.9, where 1 is the maximum). The note with it: HepG2 Attagene TRANS-FACTORIAL M19 internal marker reporter. Summed up: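 24 h chemical exposure of transiently transfected HepG2 (MRTU library). RNA → oligo(dT) RT → PCR → 6-FAM labelling → HpaI cut → CE fluorescence. Positive-direction fit vs DMSO baseline; background internal-marker readout.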

Test [18] in a line: ATG_GAL4_TRANS: Attagene TRANS-FACTORIAL HepG2 Assay for GAL4 (Internal Marker) (AID 2282976; active = hit-call score of the fitted dose curve at least 0.9, where 1 is the maximum). As to conditions: HepG2 Attagene TRANS GAL4 internal marker reporter. In outline:
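Fluorescence from capillary electrophoresis of labelled RT-PCR products quantifies reporter mRNA induction after 24 h dosing of HepG2 cells carrying transfected GAL4-UAS reporter transcription units. Vehicle DMSO serves as baseline.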

In test [19] the target is Estrogen-related receptor gamma (Homo sapiens) (UniProt P62508). The test is described as follows: ATG_ERRg_TRANS: Attagene TRANS-FACTORIAL HepG2 Assay for human Estrogen-Related Receptor gamma (ERRg) (AID 2282977; active = hit-call score of the fitted dose curve at least 0.9, where 1 is the maximum;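 note: hits increase reporter signal over DMSO so potencies reflect activators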). As to conditions: HepG2 Attagene TRANS reporter, ERRg transactivation. Summed up:
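HepG2 cells transiently transfected with multiplexed GAL4-UAS reporter units and chimeric NR-Gal4 constructs were exposed to test chemicals for 24 h. Reporter mRNA was measured by RT-PCR, 6-FAM primer extension, HpaI digestion and capillary electrophoresis; gain-of-signal versus DMSO.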

Test [20] can be described thus: ATG_VDRE_CIS: Attagene CIS-FACTORIAL HepG2 Assay for human Vitamin D Receptor Element (VDRE) (AID 2282968). The note with it: HepG2 VDRE cis-reporter transcription, actives raise or lower the signal. In outline: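 In transiently transfected HepG2 liver cells, gain or loss of reporter mRNA after 24 h exposure is scored relative to DMSO, using fluorescence detection by capillary electrophoresis of RT-PCR products.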

For orientation: AC50 means the concentration at which the activity in the assay is half-maximal.

Inconclusive results are not listed. Calls of active or inactive are those of the source. Rule for the calls, unless noted: active = hit-call score of the fitted dose curve at least 0.9, where 1 is the maximum; inactive = score below 0.9.

Sequence of Signal transducer and activator of transcription 3 (Homo sapiens) (P40763 whole entry, looked up): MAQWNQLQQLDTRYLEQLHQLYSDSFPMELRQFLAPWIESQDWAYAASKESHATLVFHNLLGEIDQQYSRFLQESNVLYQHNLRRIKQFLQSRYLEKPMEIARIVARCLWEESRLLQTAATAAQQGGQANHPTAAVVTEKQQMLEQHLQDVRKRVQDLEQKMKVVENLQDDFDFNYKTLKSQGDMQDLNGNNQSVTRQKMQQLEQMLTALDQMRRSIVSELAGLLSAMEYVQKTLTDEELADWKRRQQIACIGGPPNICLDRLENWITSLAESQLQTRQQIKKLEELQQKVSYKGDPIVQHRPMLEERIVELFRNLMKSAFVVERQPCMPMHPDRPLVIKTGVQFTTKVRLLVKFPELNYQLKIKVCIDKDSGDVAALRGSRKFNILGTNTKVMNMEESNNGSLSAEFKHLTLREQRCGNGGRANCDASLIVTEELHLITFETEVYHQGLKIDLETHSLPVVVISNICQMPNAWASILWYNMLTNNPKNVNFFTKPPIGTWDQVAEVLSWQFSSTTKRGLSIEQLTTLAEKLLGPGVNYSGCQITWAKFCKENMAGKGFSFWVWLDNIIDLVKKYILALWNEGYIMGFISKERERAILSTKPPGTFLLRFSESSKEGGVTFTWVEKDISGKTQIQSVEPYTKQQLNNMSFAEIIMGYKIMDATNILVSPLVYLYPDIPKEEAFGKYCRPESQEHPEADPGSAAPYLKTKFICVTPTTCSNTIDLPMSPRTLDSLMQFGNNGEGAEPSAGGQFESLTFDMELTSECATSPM
Sequence of Transcription factor Sp1 (Homo sapiens) (P08047 whole entry, looked up): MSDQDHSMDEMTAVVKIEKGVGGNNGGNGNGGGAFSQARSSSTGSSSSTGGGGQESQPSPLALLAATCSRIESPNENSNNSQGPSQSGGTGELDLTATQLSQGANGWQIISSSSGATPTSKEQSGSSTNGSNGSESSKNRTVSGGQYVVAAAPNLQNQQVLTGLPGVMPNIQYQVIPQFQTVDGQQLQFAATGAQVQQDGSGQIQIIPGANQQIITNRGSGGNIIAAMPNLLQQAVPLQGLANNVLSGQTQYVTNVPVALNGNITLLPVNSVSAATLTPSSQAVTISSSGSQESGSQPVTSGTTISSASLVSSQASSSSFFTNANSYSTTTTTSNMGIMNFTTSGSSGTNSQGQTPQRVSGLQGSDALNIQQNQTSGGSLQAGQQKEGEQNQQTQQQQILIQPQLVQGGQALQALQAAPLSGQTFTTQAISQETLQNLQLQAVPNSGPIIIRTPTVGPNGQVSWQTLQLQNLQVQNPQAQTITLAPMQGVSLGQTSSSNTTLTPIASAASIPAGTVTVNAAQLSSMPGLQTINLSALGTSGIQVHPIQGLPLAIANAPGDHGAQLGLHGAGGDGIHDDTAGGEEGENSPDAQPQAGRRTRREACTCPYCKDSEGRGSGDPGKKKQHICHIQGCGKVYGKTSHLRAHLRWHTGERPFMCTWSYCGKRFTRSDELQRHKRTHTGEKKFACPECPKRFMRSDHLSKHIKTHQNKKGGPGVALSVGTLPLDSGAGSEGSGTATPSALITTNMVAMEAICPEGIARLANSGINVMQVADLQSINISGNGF
Sequence of X-box-binding protein 1 (Homo sapiens) (P17861 whole entry, looked up): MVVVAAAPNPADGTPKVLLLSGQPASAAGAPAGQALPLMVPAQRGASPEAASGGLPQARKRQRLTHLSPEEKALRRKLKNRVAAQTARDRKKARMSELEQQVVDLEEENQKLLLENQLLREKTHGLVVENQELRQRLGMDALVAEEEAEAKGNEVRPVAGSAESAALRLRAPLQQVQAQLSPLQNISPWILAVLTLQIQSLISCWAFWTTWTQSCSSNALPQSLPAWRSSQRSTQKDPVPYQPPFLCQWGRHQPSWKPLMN
Sequence of Estrogen-related receptor gamma (Homo sapiens) (P62508 whole entry, looked up, the tested form may be a part): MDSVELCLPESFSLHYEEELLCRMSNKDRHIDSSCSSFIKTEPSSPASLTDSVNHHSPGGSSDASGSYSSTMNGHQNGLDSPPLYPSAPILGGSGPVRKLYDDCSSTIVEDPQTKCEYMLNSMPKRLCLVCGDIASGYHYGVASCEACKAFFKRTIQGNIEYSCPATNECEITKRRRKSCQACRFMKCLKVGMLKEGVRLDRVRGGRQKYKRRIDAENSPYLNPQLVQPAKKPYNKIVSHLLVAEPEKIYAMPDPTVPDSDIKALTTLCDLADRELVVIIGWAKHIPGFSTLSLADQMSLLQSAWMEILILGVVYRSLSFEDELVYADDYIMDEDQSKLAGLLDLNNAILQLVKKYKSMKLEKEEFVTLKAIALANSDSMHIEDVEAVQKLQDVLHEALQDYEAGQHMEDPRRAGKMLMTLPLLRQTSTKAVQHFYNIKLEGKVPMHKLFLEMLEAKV
Sequence of Paired box protein Pax-6 (Homo sapiens) (P26367 whole entry, looked up): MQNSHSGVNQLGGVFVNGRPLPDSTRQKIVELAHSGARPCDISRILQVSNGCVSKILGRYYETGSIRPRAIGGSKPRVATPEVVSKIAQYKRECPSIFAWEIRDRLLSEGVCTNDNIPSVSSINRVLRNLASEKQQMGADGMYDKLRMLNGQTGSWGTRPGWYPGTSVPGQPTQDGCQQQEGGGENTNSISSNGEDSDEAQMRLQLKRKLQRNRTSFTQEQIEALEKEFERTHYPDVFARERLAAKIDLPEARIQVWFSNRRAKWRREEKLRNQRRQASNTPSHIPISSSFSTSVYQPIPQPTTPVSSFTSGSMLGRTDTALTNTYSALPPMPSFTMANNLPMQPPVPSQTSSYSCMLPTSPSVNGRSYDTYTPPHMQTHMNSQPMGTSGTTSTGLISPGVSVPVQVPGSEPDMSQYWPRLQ
Sequence of Estrogen receptor (Homo sapiens) (P03372 whole entry, looked up, the tested form may be a part): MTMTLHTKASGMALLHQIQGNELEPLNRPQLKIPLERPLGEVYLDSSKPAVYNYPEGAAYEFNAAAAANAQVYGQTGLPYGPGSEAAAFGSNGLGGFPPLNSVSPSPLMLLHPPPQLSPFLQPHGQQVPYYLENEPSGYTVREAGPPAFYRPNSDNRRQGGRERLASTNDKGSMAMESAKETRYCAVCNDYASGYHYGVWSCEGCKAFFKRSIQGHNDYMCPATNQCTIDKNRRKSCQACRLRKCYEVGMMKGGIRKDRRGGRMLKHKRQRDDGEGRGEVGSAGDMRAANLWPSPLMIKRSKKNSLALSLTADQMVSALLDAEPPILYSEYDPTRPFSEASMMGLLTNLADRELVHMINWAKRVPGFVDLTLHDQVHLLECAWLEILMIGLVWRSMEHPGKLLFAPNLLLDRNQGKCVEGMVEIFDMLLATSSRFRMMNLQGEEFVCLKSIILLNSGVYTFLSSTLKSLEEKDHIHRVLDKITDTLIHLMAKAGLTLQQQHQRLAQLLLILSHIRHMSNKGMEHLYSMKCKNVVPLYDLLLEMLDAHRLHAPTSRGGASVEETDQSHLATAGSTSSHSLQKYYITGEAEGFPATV
Sequence of Nuclear receptor subfamily 1 group I member 3 (Homo sapiens) (Q14994 whole entry, looked up, the tested form may be a part): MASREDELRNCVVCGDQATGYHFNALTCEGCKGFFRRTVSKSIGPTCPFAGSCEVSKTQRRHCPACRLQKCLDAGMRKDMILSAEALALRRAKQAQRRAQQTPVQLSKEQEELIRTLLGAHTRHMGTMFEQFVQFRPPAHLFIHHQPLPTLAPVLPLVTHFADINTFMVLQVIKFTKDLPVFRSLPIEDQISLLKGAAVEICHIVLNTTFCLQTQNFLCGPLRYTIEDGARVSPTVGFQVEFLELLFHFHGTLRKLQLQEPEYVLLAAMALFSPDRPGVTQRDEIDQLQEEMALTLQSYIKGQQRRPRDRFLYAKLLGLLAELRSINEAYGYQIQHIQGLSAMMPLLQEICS
Sequence of Steroid hormone receptor ERR1 (Homo sapiens) (P11474 whole entry, looked up, the tested form may be a part): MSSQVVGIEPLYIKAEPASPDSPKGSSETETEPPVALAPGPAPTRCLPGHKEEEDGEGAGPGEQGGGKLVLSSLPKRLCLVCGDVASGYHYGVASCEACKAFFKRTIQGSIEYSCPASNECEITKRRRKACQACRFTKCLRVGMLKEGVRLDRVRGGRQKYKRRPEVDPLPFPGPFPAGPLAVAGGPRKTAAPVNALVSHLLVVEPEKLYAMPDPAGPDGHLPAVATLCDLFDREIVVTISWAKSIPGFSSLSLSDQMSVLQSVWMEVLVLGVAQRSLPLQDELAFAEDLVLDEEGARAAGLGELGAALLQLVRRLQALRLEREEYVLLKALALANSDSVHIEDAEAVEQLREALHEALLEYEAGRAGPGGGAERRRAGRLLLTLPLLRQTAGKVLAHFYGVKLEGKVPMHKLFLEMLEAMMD

As to `COc1cc(NC(=O)CC(C)=O)c(OC)cc1Cl`, the molecule was classed as inactive in test [1], in test [3], in test [4], in [5], in [6] and in test [7]. In addition, the outcome in test [8], in test [9], in [10], in test [11], in [12] and in [13] was inactive. The result in test [14], in test [15], in test [16], in [17], in [18] and in test [19] was inactive. Besides, the AC50 in test [2] was 31.5 µM (active).

Consider `O=S(=O)(O)CC(O)CCl` (stereo unspecified), for which the call in test [1], in test [2], in test [3], in test [4], in test [5] and in test [6] was inactive. Further, the outcome in test [7], in test [8], in [9], in test [10], in [11] and in [12] was inactive. Also, the outcome in test [20], in test [16] and in test [18] was inactive.

In the case of `O=C1CCC(=O)N1Cl`, the outcome in [1], in test [2], in test [3], in test [4], in [5] and in test [6] was inactive. The molecule was classed as inactive in [7], in test [8], in test [9], in [10], in test [11] and in test [12]. Besides, the molecule was classed as inactive in [20], in test [16], in test [17] and in test [18].

On to `COCCOCCOCCOCCOC`, for which the molecule was classed as inactive in [1], in [2], in test [3], in test [4], in [5] and in test [6]. Further, the molecule was called inactive in test [7], in [8], in test [9], in test [10], in test [11] and in [12]. The result in test [20], in test [16] and in test [18] was inactive.

On to `CNC(=S)NN`, for which the result in [1], in [2], in [3], in test [4], in test [5] and in [6] was inactive. Further, the molecule was called inactive in [7], in test [8], in [9], in test [10], in [11] and in test [20]. Moreover, the call in test [14], in test [16], in [17], in test [18] and in test [19] was inactive.

Consider `CCOc1nc(F)cc2nc(S(=O)(=O)Nc3c(Cl)cccc3C(=O)OC)nn12`, for which the molecule was called inactive in test [1], in test [3], in test [4], in test [5], in test [6] and in test [7]. For the same molecule, the outcome in test [8], in test [9], in test [10], in test [11], in test [12] and in test [16] was inactive. Also, in [18], the result was inactive. Besides, the AC50 in test [2] is 7.46 µM (active).

For `Cc1ccc(N)c([N+](=O)[O-])c1`, the molecule was called inactive in test [1], in [2], in [3], in test [4], in test [5] and in test [6]. Further, the result in test [7], in test [8], in [9], in [10], in [11] and in [12] was inactive. Also, the result in test [20] and in test [17] was inactive.

Consider `O=c1[nH]nc(-c2ccc([N+](=O)[O-])o2)o1`, for which the result in test [1], in [2], in test [3], in [4], in test [5] and in test [6] was inactive. Also, the molecule was classed as inactive in test [7], in test [8], in test [9], in test [10], in [11] and in test [20]. The molecule was classed as inactive in [13], in [16], in test [17] and in test [19].
